The values that follow come from PubChem BioAssay (NCI).

The panel holds about 83,000 compounds, 20% with a hit somewhere; the sample as a whole holds those more often.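 Negative percent growth values reflect cell death: -40 means 40% of the cells present at the start died, and -100 means all died.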 Values without a mark were called inactive. Calls of active or inactive are those of the source. The calls were made as follows: active = growth percent below 10; inactive = the rest.

Holding throughout (assay): NCI-60 one-dose screen, 48 h (100 = growth as untreated, 0 = no growth, -100 = all killed)
Details in all cases: 10 µM unless noted

The subject of assay [1] is HCT-15 colon.
Assay [2] has as its system HT29 colon.
The test system of assay [3] is SNB-75 CNS.
For assay [4], the system named is SNB-19 CNS.
Assay [5] deals with U251 CNS.
The subject of assay [6] is PC-3 prostate.
Assay [7] concerns SK-MEL-5 melanoma.
The subject of assay [8] is UACC-62 melanoma.
The subject of assay [9] is LOX IMVI melanoma.
Assay [10] concerns SK-MEL-28 melanoma.

For `O=C1CCC(N2Cc3c(C#CCCCNC(=O)c4cc5c(o4)C(=O)c4ccccc4C5=O)cccc3C2=O)C(=O)N1` (centres undefined), the growth is 76% in assay [1]; -15.4% (active) in assay [2]; -98.7% (active) in [3]; -8.73% (active) in [4]; -27.7% (active) in assay [5]; 4.79% (active) in assay [6]. Moreover, the growth in assay [7] is -99.2% (active); in [8], -84.4% (active); in assay [9] it was -88.3% (active); in [10], -22.9% (active).

Take `COc1cc(-c2nc3ccccc3o2)cc(CN2CCN(c3ccccc3)CC2)c1O`: the growth in [1] is 43.6%; in [2], 93.8%; in assay [3] it was 65.7%; in [4], 82.6%; in assay [5], 52.6%; in [6] it was 40.4%. In addition, the growth in assay [7] is 31.7%; in assay [8], 34%; in [9], 8.05% (active); in assay [10], 87.2%.

For `CCCCc1ccc(C(O)(CCN2CC3CCC(CC3)C2)c2ccccc2)cc1` (centres undefined), the growth is 65.7% in [1]; 68.8% in assay [2]; 116% in assay [3]; 108% in [4]; 83.3% in assay [5]; 94.3% in assay [6]. The growth was 101% in [7], 108% in [8] and 103% in assay [9].

Take `N#CCCN1CCN(CCC#N)C1=S`: the growth is 106% in assay [1]; 98.6% in assay [2]; 95.6% in [3]; 98.5% in [4]; 101% in assay [5]; 99.6% in assay [6]. For the same compound, the growth in assay [7] was 110%; in [8] it was 91.4%; in [9], 104%.

In the case of `COc1ccc(C2SC(C)C(=O)N2CCc2cccs2)cc1OC` (centres undefined), the growth in assay [1] was 87.8%; in assay [2] it was 91.6%; in assay [3], 69.1%; in assay [4] it was 86.9%; in assay [5], 83.2%; in assay [6] it was 65.7%. Besides, the growth in assay [7] was 49.4%; in assay [8], 73.5%; in [9], 81.9%.

Consider `Cc1nc(NN)c([N+](=O)[O-])c(NN)n1`, for which the growth in assay [1] was 105%; in [2], 108%; in assay [3], 114%; in assay [4] it was 109%; in [5], 102%; in [6], 104%. In addition, the growth is 99.4% in [7], 97.3% in assay [8], 111% in assay [9] and 108% in [10].

Consider `NS(=O)(=O)c1cc(Br)c2c(c1)S(=O)(=O)NCN2`, for which the growth in assay [1] is 112%; in assay [2], 103%; in assay [3], 117%; in assay [4], 112%; in [5] it was 107%; in assay [6] it was 105%. Also, the growth in assay [7] is 111%; in assay [8] it was 111%; in assay [9] it was 113%; in [10] it was 110%.

With `COc1ccc(S(=O)(=O)c2ccc(C(N)=O)cc2)cc1NC(=O)c1[nH]c(C)c2c1CCCCC2=O`, the growth in assay [1] is 99.6%; in assay [2], 32.6%; in assay [3], -13.8% (active); in assay [4] it was 60.2%; in assay [5], 38.6%; in [6], 68%. Besides, the growth is 48.5% in [7], 17% in assay [8], 32% in assay [9] and 67.5% in assay [10].

For the compound `O=C1c2[nH]cc(CN[C@@H]3CCCN3)c2C(=O)c2c1c(O)c1ccccc1c2O`, the growth in assay [1] was -38.9% (active); in assay [2] it was -98.4% (active); in assay [3], -71.6% (active); in assay [4], -84.9% (active); in assay [5] it was -98.9% (active); in assay [6] it was -95.1% (active). Moreover, the growth was -89.8% (active) in assay [7], -100% (active) in assay [8] and -93% (active) in [9].

For `Nc1nc2c(s1)CCc1c-2c(Br)n(Cc2ccccc2)c1Br`, the growth was 50.8% in assay [1]; 97.6% in assay [2]; 89.5% in assay [3]; 105% in assay [4]; 91.6% in [5]; 89.1% in assay [6]. For the same compound, the growth in [7] was 89.3%; in assay [8] it was 78.3%; in [9] it was 86.1%; in assay [10], 100%.

As for `N#Cc1c(-c2cccc(F)c2)cc(-c2ccc(Br)s2)[nH]c1=O`, the growth in assay [1] is 27.2%; in assay [2], 118%; in assay [3] it was 61.2%; in [4], 78.4%; in [5], 56.2%; in assay [6], 78.2%. In addition, the growth was 68.8% in assay [7], 57.9% in assay [8], 61.7% in assay [9] and 71.3% in assay [10].

Regarding `O=c1[nH]c(=S)c2c(n1CCCO)CCC2`, the growth in assay [1] was 101%; in assay [2] it was 104%; in [3] it was 88%; in assay [4], 102%; in assay [5], 101%; in [6], 103%. The growth in assay [7] is 101%; in assay [8], 97.2%; in assay [9], 96.5%.

Turning to `COc1ccc(/C=C(\C#N)c2ccc(OC)cc2)cc1`, the growth was 66.2% in assay [1]; 35.6% in assay [2]; 76% in [3]; 80.5% in [4]; 48.8% in assay [5]; 73.7% in assay [6]. Moreover, the figures for the growth in assay [7], in [8] and in assay [9] were 32%, 54.5% and 48.3%, respectively.

With `COc1ccc(NS(=O)(=O)c2ccc(-c3cnc(C4CC4)o3)cc2)cc1`, the growth was 29.7% in assay [1]; 19% in assay [2]; 44.9% in assay [3]; 67.8% in assay [4]; 56.5% in assay [5]; 67% in assay [6]. Also, the growth in assay [7] is 51.3%; in assay [8] it was 49.4%; in assay [9] it was 50.8%; in assay [10], 66.3%.
